Measured values: PubChem BioAssay
Activity calls are given as the source filed them.

Experiment: plasmodial surface anion channel blockers, osmotic lysis – cell-based, P. falciparum Indochina, OD700, 2 h, primary screen (AID 1155);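 also: lysis reports solute entry through the parasite surface anion channel PSAC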
Conditions: P. falciparum Indochina infected erythrocytes, higher = more signal, called active from +8 up or from −8 down

z-score, inactive:
COCCCNC(=O)[C@@]1(Sc2ccc(C)cc2)CC(=O)N(Cc2ccccc2)[C@@H]1c1ccc(CO)cc1I 0.831, COC(=O)[C@H](C)NC(=O)CCC1CC(OC(=O)NCCc2ccc(F)cc2)CC2(CCCC(COC(=O)NCC(c3ccccc3)c3ccccc3)O2)O1 (stereo partly specified) 2.61, COc1ccccc1CN1C(=O)c2ccccc2[C@@H](C(=O)NCC(F)(F)F)[C@@H]1c1ccc(CO)cc1 0.346, Cc1cc2c(c(=O)o1)[C@H](O)[C@H]1O[C@H]1C2=O 0.496, CCN(CC)c1ccc(N2CC=CC34O[C@@H]5/C=C\CCC(C)OC(=O)C5[C@H]3C(=O)N(CCCO)[C@@H]4C2=O)cc1 (stereo partly specified) -0.223, O=C1O[C@@H](c2ccccc2)[C@@H](c2ccccc2)N2[C@@H](c3ccccc3OCCO)[C@]3(C(=O)Nc4ccc(C#CCCO)cc43)[C@@H](C(=O)O)[C@H]12 -2.1, COc1ccc([Si](C)(C)[C@@H]2[C@@H](CC(=O)N3CCC[C@H]3CO)O[C@]3(C(=O)N(Cc4cccc(N5CCC5=O)c4)c4ccccc43)[C@H]2C)cc1 0.838, CC(C)(C)N1CC=CC23O[C@@H]4C=CCCOC(=O)C4[C@H]2C(=O)N(CCCCCO)[C@@H]3C1=O (stereo partly specified) 0.396, COc1cccc([C@@H]2Oc3ccc(Br)cc3C(=O)[C@H]2O)c1 3.35, CO[C@H]1COC(=O)[C@@H]2CCCN2C(=O)CC=C[C@@H](C)[C@H](OC)COC(=O)CC=C[C@@H]1C -1.3, CC(CCN1CCc2nc(-c3ccccc3)c(-c3ccccc3)cc2C1)=NO[C@H](C)c1cn([C@@H]2COC[C@H]2O)nn1 0.722, COC(=O)[C@H]1COC(c2ccc(OCCCO)cc2)=N1 5.33, O=C1[C@H]2[C@H]3[C@H](O)[C@H](O)CC(=NOC[C@@H](O)COCc4ccco4)[C@H]3CC[C@H]2C(=O)N1Cc1ccc2c(c1)OCO2 1.02, CC[C@@H](c1ccccc1)n1c(=O)n2n(c1=O)[C@H]1[C@H](O)[C@@H]3O[C@@H]3C(=NOCC=C(C)CCC=C(C)C)[C@H]1CC2 0.719, C[C@@H](c1ccccc1)N1C(=O)[C@H]2[C@H]3[C@H](O)[C@H](O)CC(=NOC[C@@H](O)COCc4ccco4)[C@@H]3CC[C@H]2C1=O 0.32, CO[C@H]1O[C@H](CO)[C@@H](OC(=O)Nc2ccc3c(c2)OCO3)[C@H](OC(=O)Nc2ccccc2-c2ccccc2)[C@@H]1OC(=O)Nc1ccccc1-c1ccccc1 1.7, NCCCCCNC(=O)[C@@H]1C[C@@H]2C(=O)N3CCC[C@H]3C(=O)N2[C@@H]1c1cccc(OCCO)c1 0.506, C[C@@H]1C=CCC(=O)OC[C@H](C)C(=O)N2CCC[C@H]2C(=O)OC1 0.149, CCCC=C(CCC)[C@@H](NC(=O)c1ccc(-c2ccccc2)cc1)c1ccc(C(=O)OC)cc1 0.453, CCOC(=O)[C@H](Cc1ccccc1)NC(=O)CCC1CC(OC(=O)NCc2ccc3c(c2)OCO3)CC2(CCCC(COC(=O)NCC3CCCCC3)O2)O1 (stereo partly specified) 0.45, COc1ccc(COC(=O)NN=C2C[C@@H](O)[C@@H](O)[C@@H]3[C@@H]4C(=O)N(c5ccc(F)cc5F)C(=O)[C@@H]4CC[C@@H]23)cc1 0.54, CC(C)[C@@H](OCc1ccccc1)[C@H](C)C=NO[C@H](C)c1cn([C@H](CO)Cc2ccccc2)nn1 -1.75, COC(=O)[C@H](C)NC(=O)CCC1CC(OC(=O)NCc2cccc3ccccc23)CC2(CCCC(COC(=O)NCCc3ccc(Cl)cc3)O2)O1 (stereo partly specified) -0.214, COc1ccc(-c2nc3c(c4c2C[C@H](C)OC4)CN(CCC(C)C)CC3)cc1 0.673, O=C(NN=C1C[C@@H](O)[C@@H](O)[C@@H]2[C@@H]3C(=O)N(c4cccc(Oc5ccccc5)c4)C(=O)[C@@H]3CC[C@H]12)OCc1ccccc1 1.1, CCOC(=O)CCN1C(=O)[C@H]2[C@H]3[C@H](O)[C@H](O)CC(=NNC(=O)OCc4ccc(OC)cc4)[C@@H]3CC[C@H]2C1=O 1.07, CCN1C(=O)[C@H]2[C@H]3[C@H](O)C=CC(=O)[C@@H]3CC[C@H]2C1=O -0.343, C=C(CCCC)C(=O)CC[C@@H](OC(C)=O)c1cccc(OCCO)c1 1.81, O=C1C[C@]2(c3ccc([N+](=O)[O-])cc3)C(=O)N(CCN3CCOCC3)c3cc(CO)ccc3[C@H]2N1CC12CC3CC(CC(C3)C1)C2 -0.103, [N-]=[N+]=NCc1ccccc1[C@@H]1OC(c2ccc(OCCCO)cc2)=N[C@]1(Cc1ccccc1)C(=O)N1CCOCC1 2.9, CC(C)N1CC=CC23O[C@@H]4C=CCCOC(=O)C4[C@H]2C(=O)N(CCCCCCO)[C@@H]3C1=O (stereo partly specified) 0.405, CCCNC(=O)[C@@H]1c2ccccc2C(=O)N(Cc2ccccc2Cl)[C@H]1c1ccc(CO)cc1 0.0323, CCN1C(=O)[C@H]2[C@H]3[C@H](O)[C@H](O)CC(=NOCc4ccccc4)[C@H]3CC[C@H]2C1=O 0.012, C[C@H](c1ccccc1)N1C(=O)[C@H]2[C@H]3[C@H](O)[C@H](O)CC(=O)[C@@H]3CC[C@H]2C1=O 0.321, COC(=O)C1=C(C)[C@@H](O)[C@@H](C)[C@H](c2c(OC)c(OC)c(C)c(OC)c2OC)O1 0.589, CC(=O)OC[C@H]1O[C@H](CC=NOC[C@@H](C)[C@H](OCc2ccccc2)C(C)C)C=C[C@@H]1OC(C)=O 0.766
